# KCNQ2 inh – blocks the rat KCNQ2 potassium channel; B-score at 10 µM; 310,000 tested, 1.1% active; CHO-K1 KCNQ2, FluxOR thallium flux, 20 min; stronger effect = lower value; O88943;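 active = fluorescence ratio B-score at most minus 3 library SDs, with starting brightness B-score within 2 library SDs, cut at about -5.5 in these data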
# Target sequence (O88943 whole entry, looked up): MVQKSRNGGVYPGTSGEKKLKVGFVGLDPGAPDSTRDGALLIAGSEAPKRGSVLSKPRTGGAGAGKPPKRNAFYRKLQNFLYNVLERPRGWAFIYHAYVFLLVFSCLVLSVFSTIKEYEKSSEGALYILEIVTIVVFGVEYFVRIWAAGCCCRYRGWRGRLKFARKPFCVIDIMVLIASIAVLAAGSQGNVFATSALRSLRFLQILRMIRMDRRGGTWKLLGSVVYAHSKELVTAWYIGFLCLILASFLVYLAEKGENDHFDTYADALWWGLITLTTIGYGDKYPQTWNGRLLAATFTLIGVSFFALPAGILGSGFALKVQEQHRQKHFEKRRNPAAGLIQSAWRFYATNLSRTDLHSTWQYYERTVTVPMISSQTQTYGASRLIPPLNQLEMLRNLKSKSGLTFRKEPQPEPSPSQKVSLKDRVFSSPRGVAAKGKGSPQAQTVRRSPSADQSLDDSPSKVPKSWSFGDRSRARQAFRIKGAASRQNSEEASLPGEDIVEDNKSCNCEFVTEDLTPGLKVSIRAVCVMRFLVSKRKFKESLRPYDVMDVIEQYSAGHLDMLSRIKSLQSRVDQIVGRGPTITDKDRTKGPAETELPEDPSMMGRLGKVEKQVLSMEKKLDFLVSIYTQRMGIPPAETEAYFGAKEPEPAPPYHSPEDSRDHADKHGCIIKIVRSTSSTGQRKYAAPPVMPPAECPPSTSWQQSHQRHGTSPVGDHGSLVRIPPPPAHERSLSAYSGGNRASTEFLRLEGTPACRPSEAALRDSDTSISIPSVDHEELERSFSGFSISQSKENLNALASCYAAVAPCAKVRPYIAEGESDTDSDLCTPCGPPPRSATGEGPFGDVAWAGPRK
# KCNQ2 pot – enhances the rat KCNQ2 potassium channel. O88943. 310,000 tested, 0.54% active. B-score at 10 µM. CHO-K1 KCNQ2, FluxOR thallium flux fluorescence; stronger effect = higher value. AID 2239;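 active = fluorescence ratio B-score at least 3 SD of library B-scores, with initial fluorescence B-score within 3 of them, cut at about 5.3 in these data; same plate scores as AID 2156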;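 note: B-score of peak minus minimum over baseline fluorescence ratio after K+ and Tl+ stimulus; positive B-score means potentiation of KCNQ2 with more thallium influx and brighter signal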
# Hits are given with their value; – = inactive; · = no result shown. Compounds with a hit are over-represented: about 1.6% of the library has one in this group of screens.
SMILES,KCNQ2 inh,KCNQ2 pot
CCOCCCn1c(=S)[nH]c2cc(C(=O)NCCc3ccccc3)ccc2c1=O,–,·
O=C(Nc1ccc2c(c1)N(S(=O)(=O)c1cccs1)CCC2)c1c(F)cccc1Cl,-6.4,–
CSc1ncc(C(=O)Nc2ccc(Br)cn2)c(C)n1,–,·
CC(C)(C)c1ccc(C(CC(=O)O)NC(=O)Cc2ccc(Cl)cc2)cc1 (configuration not stated),–,–
Cc1ccc2c(c1)C1CC(C)(O2)N(c2cccc(C(=O)N3CCN(c4ccccn4)CC3)c2)C(=O)N1 (configuration not stated),–,·
O=C(NCC(c1ccco1)N1CCc2ccccc2C1)c1cccc(F)c1 (configuration not stated),-5.8,–
O=C(CSc1nnc(COc2ccccc2)o1)N1CCCCC1,–,–
C/C(=N\Nc1nc2ccccc2[nH]1)c1ccc(Cl)s1,–,13
COc1ccc(/C(C)=C(\C#N)C(=O)OC(C)C)cc1OC,–,–
Cc1ccc(C(=O)NNc2ncnc3c2cnn3C)cc1,–,·
CCCc1cc(=O)[nH]c(SCC(=O)NCCC2=CCCCC2)n1,–,–
Cc1ccc(CC(=O)N(Cc2ccccc2)c2ccccn2)cc1,–,·
COc1ccc(C2=Nc3ccc(Br)cc3C(c3ccccc3)N2CC(=O)NN)cc1 (configuration not stated),–,7.81
O=C(/C=C/c1ccc2c(c1)OCO2)NCCSCc1cccc(Cl)c1,–,·
CCCNC(=O)c1ccccc1NC(=O)c1ccccc1N(C)S(=O)(=O)c1ccccc1,–,·
COC(=O)c1ccc(CNC(=O)c2c3c(nc4ccccc24)CCN(Cc2ccccc2)C3)cc1,-6.2,–
Nc1nnc(SCC(=O)c2ccccc2)s1,–,–
O=C(C1=C(O)C(=O)N(CC2CCCO2)C1c1ccc(Cl)cc1Cl)c1ccco1 (configuration not stated),–,·
N#Cc1ccc(OCC(=O)Nc2cccc(S(=O)(=O)NC3=NCCCCC3)c2)cc1,–,·
Cc1ccc2cc(CN(Cc3cccs3)C(=O)c3ccco3)c3nnnn3c2c1C,-6.03,–
COC(=O)CCC(=O)N1CCCC(CO)(Cc2ccccc2C)C1 (configuration not stated),–,–
O=C(N/N=C/c1ccccc1)c1ccc(OCc2ccccc2)cc1,–,–
CCCOc1ccc(C(=O)CCN2CCCCC2)cc1,–,·
CN1CCN(c2ccccc2NC(=O)Cc2ccc(Cl)cc2)CC1,–,–
O=[N+]([O-])c1cccc(OCCCN2CCC(Cc3ccccc3)CC2)c1,-5.72,–
SMILES,KCNQ2 inh,KCNQ2 pot
Cc1ccccc1NC(=O)OCCN1CCN(Cc2ccccc2)CCC1=O,-6.35,–
CC(C)CCNC(=S)Nc1ccc([N+](=O)[O-])cc1,–,14
CN(C)CCNc1ncnc2c1sc1nc(-c3ccccc3)c3c(c12)CCCC3,-7.8,–
O=C(NCc1ccco1)Nc1ccc2snnc2c1,–,6.1
Cc1sc2ncnc(N/N=C/c3ccccc3O)c2c1C,–,·
COc1ccc(CCN2C(=NC(=O)C(C)C)SC3CS(=O)(=O)CC32)cc1OC (configuration not stated),–,–
COc1ccc(CCNC(=O)Cn2cnc3scc(-c4ccccc4)c3c2=O)cc1OC,–,·
O=C(CN1C(=O)c2ccccc2C1=O)OCC(=O)c1ccccc1,–,·
CC1CCN(CCCn2c(SCC(=O)Nc3ccccc3Cl)nc3ccccc3c2=O)CC1,–,·
COc1ccc(/C=N/NC(=O)COc2ccccc2-c2ccccc2)cc1,–,·
Oc1ccc(-c2nc(-c3ccc(O)c(O)c3)cs2)cc1,-5.6,–
O=C(O)c1cc(N/N=C/C(Cl)=C/c2ccccc2)ccc1Cl,–,5.32
Cc1ccc2nccc(C(=O)N3CCCC(N4CCN(c5ccc(F)cc5)CC4)C3)c2c1 (configuration not stated),-6.5,–
Cc1cc(C)n2c(=O)c3ccc(Cl)cc3nc2c1C#N,–,·
CCN(CC)c1nc2c(c(=O)n(C)c(=O)n2C)n1CCCc1ccccc1,–,·
O=C(NCC(c1ccco1)N1CCCC1)c1ccc(S(=O)(=O)Nc2ccccc2F)cc1 (configuration not stated),–,–
CCOc1ccc(CNC(=O)c2ccc3c(c2)N(CC)CCS3)cc1,–,·
C/C(=C\C(=O)c1ccc(Br)cc1)Nc1ccc(Cl)cc1,–,·
c1ccc(C(c2nnnn2Cc2ccco2)N2CCN(c3nc4ccccc4s3)CC2)cc1 (configuration not stated),–,·
Cc1ccccc1NS(=O)(=O)c1ccc(C(=O)NCC(c2ccco2)N2CCCCC2)cc1 (configuration not stated),-6.7,–
Cc1ccc(C(=O)NNC(=O)c2ccc(-n3cncn3)c([N+](=O)[O-])c2)cc1,–,–
COc1ccc(-c2csc(N3CCN(c4cc(C)nc5ccccc45)CC3)n2)cc1OC,-6.3,–
Cc1ccc(NC(=O)N(Cc2ccco2)C(C)c2ccco2)cc1C (configuration not stated),-5.9,–
Cc1cccc(C(=O)NNC(=S)NC(=O)c2cccs2)c1,–,·
O=c1cc(N=Nc2ccc(Cl)cc2)[nH]c(=O)[nH]1,–,·
SMILES,KCNQ2 inh,KCNQ2 pot
COc1ccc(Cl)cc1NC(=O)c1[nH]c(C)c(C(C)=O)c1C,–,–
Clc1ccccc1OCCCn1ccnc1,–,–
CC(C)(C)c1nnc(NS(=O)(=O)c2cc(Cl)ccc2Cl)s1,–,–
C/C(=N\OCC(=O)Nc1c(C)cc(C)cc1C)c1ccc2c(c1)OCCO2,–,8.1
Cn1c(SCC(=O)c2ccccc2)nnc1-c1ccc(O)cc1,–,–
O=C(NCCCN1CCOCC1)c1ccccc1N1C(=O)[C@@H]2Cc3c([nH]c4ccccc34)C(c3cccc(Cl)c3)N2C1=O (some centres not stated),-5.63,–
COc1ccc(NC(=O)c2csc3c2CCCC3)cc1,–,·
Cc1nc(C(=O)Nc2cccc(Cl)c2Cl)nn1-c1cc(OC(C)C)c(Cl)cc1Cl,-6.3,–
O=C(/C=C/c1cccc(F)c1)N(c1ccccn1)C1CCCCC1,–,·
O=c1c2ccccc2nc(SCc2nc3ccccc3s2)n1Cc1ccco1,–,·
Cc1ccc(C)c(NS(=O)(=O)c2cc(C(=O)Nc3ccccc3-c3ccccc3)ccc2C)c1,-6.21,–
Cc1cc(-c2nnc(CCC(=O)N3CCN(Cc4cccnc4)CC3)o2)c(C)o1,–,·
CCOc1ccc(C(=O)CCN2CCCCCC2)cc1,-6.58,–
O=c1[nH]c(COc2ccc(Cl)cc2Br)nc2ccccc12,–,–
CCN(CC(=O)Nc1c(F)cccc1F)C(=O)C1=COCCO1,–,–
COc1cccc(CNC(=O)CCC2CCCN(C(=O)C3=CC(=O)CC(C)(C)O3)C2)c1 (configuration not stated),–,·
COc1ccccc1C(=O)NC(=O)COC(=O)c1cccc(C)c1O,–,–
Cc1cc(Cl)n2c(nc3cc(F)c(F)cc32)c1C#N,-13,–
CCOC(=O)CN(C(=O)CSc1nnc(-c2ccc(OC)c(OC)c2)o1)c1ccc(F)cc1,-6.6,–
C[C@@H]1CC=C[C@H]2[C@H]1C(=O)N(Cc1ccccc1)[C@H]2c1ccc(-c2ccoc2)cc1F,-6.9,–
COc1ccccc1CNC(=O)c1cc(S(=O)(=O)N2CCCCC2)c[nH]1,–,·
COc1ccccc1N(CC(=O)NCCSCc1ccc(Cl)cc1)S(C)(=O)=O,–,–
COc1ccc2c(c1)c1ncn(CCN3CCCC3)c(=O)c1n2C,–,–

# Assay outcomes (PubChem)
